Data reported in PubChem BioAssay (EPA / NIEHS).
Records with an inconclusive call do not appear. The source made the active and inactive calls. Rule for the calls, unless noted: active = hit-call score of the fitted dose curve at least 0.9, where 1 is the maximum; inconclusive = response in the unintended direction; inactive = score below 0.9.

Columns and labels:
[1] = target: Hepatocyte nuclear factor 3-beta (Homo sapiens) (UniProt Q9Y261); assay: ATG_FoxA2_CIS: Attagene CIS-FACTORIAL HepG2 Assay for human Forkhead box A2 (FOXA2) (AID 2282942; active = hit-call score of the fitted dose curve at least 0.9, where 1 is the maximum; inactive = score below 0.9); settings: HepG2 cis-reporter transcription factor activity, 24 h; actives raise or lower the signal
Sequence of Hepatocyte nuclear factor 3-beta (Homo sapiens) (Q9Y261 whole entry, looked up): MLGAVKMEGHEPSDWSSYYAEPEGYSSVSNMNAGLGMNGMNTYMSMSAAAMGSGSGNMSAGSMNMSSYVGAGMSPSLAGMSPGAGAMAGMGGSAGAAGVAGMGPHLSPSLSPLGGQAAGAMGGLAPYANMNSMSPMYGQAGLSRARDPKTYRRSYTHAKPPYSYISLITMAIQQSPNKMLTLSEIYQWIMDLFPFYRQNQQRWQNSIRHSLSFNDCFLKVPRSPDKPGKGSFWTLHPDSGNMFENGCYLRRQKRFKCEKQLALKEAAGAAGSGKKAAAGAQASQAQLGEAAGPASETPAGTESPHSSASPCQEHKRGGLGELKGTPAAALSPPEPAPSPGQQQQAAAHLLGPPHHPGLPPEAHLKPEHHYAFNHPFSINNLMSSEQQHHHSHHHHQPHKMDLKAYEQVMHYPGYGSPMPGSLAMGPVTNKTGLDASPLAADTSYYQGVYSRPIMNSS
How it was run: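 HepG2 cells transiently transfected with multiple cis-regulated reporter transcription units, dosed for 24 h. Reporter mRNA measured by RT-PCR, 6-FAM labelling, HpaI digestion and capillary electrophoresis; bidirectional fitting against DMSO baseline.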

[2] = ATG_M_32_CIS: Attagene CIS-FACTORIAL HepG2 Assay for M32 Transcription Factor (Internal Marker) (AID 2282949; active = hit-call score of the fitted dose curve at least 0.9, where 1 is the maximum; inactive = score below 0.9;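 note: background control marker of the multiplexed CIS panel rather than a real target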); settings: HepG2 Attagene cis-factorial M32 reporter, mRNA; actives raise or lower the signal
How it was run: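 Transient MRTU transfection of HepG2; 24 h compound treatment; TriZol RNA, oligo(dT) RT, reporter PCR, 6-FAM primer extension, HpaI cut, CE. Gain/loss of signal vs DMSO.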

[3] = ATG_MRE_CIS: Attagene CIS-FACTORIAL HepG2 Assay for human Metal Responsive Element (MRE) (AID 2282954; active = hit-call score of the fitted dose curve at least 0.9, where 1 is the maximum; inactive = score below 0.9); settings: HepG2 MRE cis-reporter transcription, Attagene multiplex; actives raise or lower the signal
How it was run: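 RT-PCR/capillary electrophoresis readout of reporter mRNA, 24 h post-dosing, in HepG2 cells transfected with multiplexed cis-regulated reporter constructs. Gain or loss of signal fitted bidirectionally against DMSO baseline.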

[4] = ATG_RORE_CIS: Attagene CIS-FACTORIAL HepG2 Assay for human RAR-related Orphan Receptor Element (RORE) (AID 2282959; active = hit-call score of the fitted dose curve at least 0.9, where 1 is the maximum; inactive = score below 0.9); settings: HepG2 Attagene cis-factorial RORE reporter, mRNA; actives raise or lower the signal
How it was run: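 HepG2 cells transiently transfected with multiple cis-element reporter transcription units, exposed to chemical for 24 h. Reporter mRNA quantified by RT-PCR, 6-FAM primer-extension labeling, HpaI digestion and capillary electrophoresis; bidirectional fit versus DMSO baseline.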

[5] = target: Hepatocyte nuclear factor 4-alpha (Homo sapiens) (UniProt P41235); assay: ATG_HNF4a_TRANS: Attagene TRANS-FACTORIAL HepG2 Assay for human Hepatocyte Nuclear Factor 4 alpha (HNF4a) (AID 2282982); settings: HepG2 HNF4a transactivation reporter, mRNA readout
Sequence of Hepatocyte nuclear factor 4-alpha (Homo sapiens) (P41235 whole entry, looked up): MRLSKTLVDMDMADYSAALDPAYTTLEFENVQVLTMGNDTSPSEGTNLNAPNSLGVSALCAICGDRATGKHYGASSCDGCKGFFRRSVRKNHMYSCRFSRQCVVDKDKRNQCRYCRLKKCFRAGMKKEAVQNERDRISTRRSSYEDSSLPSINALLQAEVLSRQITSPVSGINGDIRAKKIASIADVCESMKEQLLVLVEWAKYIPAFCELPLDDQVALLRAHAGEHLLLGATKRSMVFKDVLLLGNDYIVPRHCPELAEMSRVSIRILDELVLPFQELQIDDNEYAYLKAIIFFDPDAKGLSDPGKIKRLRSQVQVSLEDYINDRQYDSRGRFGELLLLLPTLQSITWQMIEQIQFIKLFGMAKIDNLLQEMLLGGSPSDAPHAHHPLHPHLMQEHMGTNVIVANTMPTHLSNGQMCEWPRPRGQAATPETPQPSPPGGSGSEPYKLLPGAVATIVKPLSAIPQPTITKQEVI
How it was run: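 Transient MRTU transfection of HepG2, 24 h dosing. Readout: reporter mRNA via RT-PCR + capillary electrophoresis, fluorescence; activity fit upward relative to DMSO control.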

[6] = ATG_M_32_TRANS: Attagene TRANS-FACTORIAL HepG2 Assay for M32 Transcription Factor (Internal Marker) (AID 2282984); settings: HepG2 Attagene TRANS M32 internal marker reporter;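 note: transcript level of a background control reporter unit measured by RT-PCR and capillary electrophoresis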
How it was run: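 Read-out: fluorescent reporter cDNA fragments resolved by capillary electrophoresis after RT-PCR of total RNA. Transfected HepG2 cells were exposed to chemical for 24 h. Activity scored in the positive direction relative to DMSO.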

[7] = target: Nuclear respiratory factor 1 (Homo sapiens) (UniProt Q16656); assay: ATG_NRF1_CIS: Attagene CIS-FACTORIAL HepG2 Assay for human Nuclear Respiratory Factor 1 (NRF1) Orphan Gene (AID 2282987; active = hit-call score of the fitted dose curve at least 0.9, where 1 is the maximum; inactive = score below 0.9); settings: HepG2 NRF1 cis-element reporter, Attagene multiplex; actives raise or lower the signal
Sequence of Nuclear respiratory factor 1 (Homo sapiens) (Q16656 whole entry, looked up): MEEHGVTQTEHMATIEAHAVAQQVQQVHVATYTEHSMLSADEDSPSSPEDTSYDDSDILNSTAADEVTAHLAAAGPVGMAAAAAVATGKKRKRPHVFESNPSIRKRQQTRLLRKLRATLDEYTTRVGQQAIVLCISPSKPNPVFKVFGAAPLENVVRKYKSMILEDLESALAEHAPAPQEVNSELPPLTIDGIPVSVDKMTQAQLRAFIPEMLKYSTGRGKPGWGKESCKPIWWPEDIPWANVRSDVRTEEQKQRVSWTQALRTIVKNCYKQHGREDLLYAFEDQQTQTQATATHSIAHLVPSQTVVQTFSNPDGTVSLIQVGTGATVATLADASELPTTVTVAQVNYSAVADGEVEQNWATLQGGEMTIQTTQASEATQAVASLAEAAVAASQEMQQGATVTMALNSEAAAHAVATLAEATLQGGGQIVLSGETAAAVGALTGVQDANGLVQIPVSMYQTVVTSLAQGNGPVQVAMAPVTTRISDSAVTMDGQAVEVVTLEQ
How it was run: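 HepG2 cells transiently transfected with multiple reporter transcription units under cis-regulatory promoter control, so endogenous transcription-factor activity is read. After 24 h compound exposure, reporter mRNA quantified by RT-PCR, fluorescent labelling, HpaI digestion and capillary electrophoresis; bidirectional fitting versus DMSO.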

[8] = target: human Peroxisome Proliferator-activated Receptor alpha (PPARa), PPARA (gene 5465) (UniProt Q07869); assay: ATG_PPARa_TRANS: Attagene TRANS-FACTORIAL HepG2 Assay for human Peroxisome Proliferator-activated Receptor alpha (PPARa) (AID 2283001);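 for AC50: potency for gain of reporter signal over DMSO so agonist or activator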
Sequence of human Peroxisome Proliferator-activated Receptor alpha (PPARa), PPARA (gene 5465) (Q07869 whole entry, looked up, the tested form may be a part): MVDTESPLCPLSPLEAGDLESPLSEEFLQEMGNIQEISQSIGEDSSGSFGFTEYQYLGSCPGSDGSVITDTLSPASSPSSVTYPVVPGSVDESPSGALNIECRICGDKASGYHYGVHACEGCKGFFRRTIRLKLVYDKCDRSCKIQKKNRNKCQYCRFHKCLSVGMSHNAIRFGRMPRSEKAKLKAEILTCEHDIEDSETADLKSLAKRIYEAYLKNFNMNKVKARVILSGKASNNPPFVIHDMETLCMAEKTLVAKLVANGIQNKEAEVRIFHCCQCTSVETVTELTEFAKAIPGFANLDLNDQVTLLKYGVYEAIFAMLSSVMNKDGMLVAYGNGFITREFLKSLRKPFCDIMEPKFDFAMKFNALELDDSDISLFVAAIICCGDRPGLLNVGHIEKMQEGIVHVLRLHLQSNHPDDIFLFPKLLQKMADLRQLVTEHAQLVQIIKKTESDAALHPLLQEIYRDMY
How it was run: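 Transient HepG2 transfection, GAL4-UAS reporters, NR-Gal4 chimeras; 24 h compound exposure. Readout: reporter transcripts by RT-PCR, 6-FAM primer extension, HpaI digest, capillary electrophoresis. Positive direction vs DMSO baseline.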

[9] = target: Retinoic acid receptor RXR-alpha (Homo sapiens) (UniProt P19793); assay: ATG_RXRa_TRANS: Attagene TRANS-FACTORIAL HepG2 Assay for human Retinoid X Receptor alpha (RXRa) (AID 2283012)
Sequence of Retinoic acid receptor RXR-alpha (Homo sapiens) (P19793 whole entry, looked up, the tested form may be a part): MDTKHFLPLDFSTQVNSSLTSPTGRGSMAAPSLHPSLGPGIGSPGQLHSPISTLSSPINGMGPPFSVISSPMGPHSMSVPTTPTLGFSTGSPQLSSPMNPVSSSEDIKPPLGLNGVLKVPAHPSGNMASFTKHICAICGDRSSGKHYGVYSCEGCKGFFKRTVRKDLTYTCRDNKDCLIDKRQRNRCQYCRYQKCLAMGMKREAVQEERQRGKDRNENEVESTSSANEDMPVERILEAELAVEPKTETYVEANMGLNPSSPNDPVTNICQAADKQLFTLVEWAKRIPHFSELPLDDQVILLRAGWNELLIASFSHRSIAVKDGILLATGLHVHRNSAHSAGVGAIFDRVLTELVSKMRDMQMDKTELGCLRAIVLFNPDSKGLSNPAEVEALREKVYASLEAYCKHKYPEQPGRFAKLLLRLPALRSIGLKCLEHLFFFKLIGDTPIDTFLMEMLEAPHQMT
How it was run: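 Read-out: fluorescent reporter-transcript fragments quantified by capillary electrophoresis after RT-PCR. Transiently transfected HepG2 cells carrying GAL4-UAS reporters and NR-GAL4 chimeras were exposed to chemical for 24 h; activity scored as increase over DMSO.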

[10] = target: human Retinoid X Receptor beta (RXRb), RXRB (gene 6257) (UniProt P28702); assay: ATG_RXRb_TRANS: Attagene TRANS-FACTORIAL HepG2 Assay for human Retinoid X Receptor beta (RXRb) (AID 2283013)
Sequence of human Retinoid X Receptor beta (RXRb), RXRB (gene 6257) (P28702 whole entry, looked up, the tested form may be a part): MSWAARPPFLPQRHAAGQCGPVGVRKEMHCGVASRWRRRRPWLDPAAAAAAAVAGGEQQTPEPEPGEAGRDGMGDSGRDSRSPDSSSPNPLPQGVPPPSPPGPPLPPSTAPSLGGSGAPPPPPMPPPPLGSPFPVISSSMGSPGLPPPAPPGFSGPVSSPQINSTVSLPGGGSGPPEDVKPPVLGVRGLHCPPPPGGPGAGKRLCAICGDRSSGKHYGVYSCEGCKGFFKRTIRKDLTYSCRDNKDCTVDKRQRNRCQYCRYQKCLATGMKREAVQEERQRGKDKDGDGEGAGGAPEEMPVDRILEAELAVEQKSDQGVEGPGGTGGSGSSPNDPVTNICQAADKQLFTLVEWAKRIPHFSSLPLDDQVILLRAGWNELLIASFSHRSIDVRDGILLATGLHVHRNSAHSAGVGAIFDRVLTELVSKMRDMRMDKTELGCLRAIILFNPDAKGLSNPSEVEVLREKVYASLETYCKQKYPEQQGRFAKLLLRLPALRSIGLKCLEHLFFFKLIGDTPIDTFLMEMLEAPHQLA
How it was run: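 Read-out: reporter mRNA induction via RT-PCR plus capillary electrophoresis fluorescence, analysed as signal increase relative to DMSO. Cells were human HepG2, transiently transfected with GAL4-UAS reporter constructs and chimeric receptor-Gal4 fusions, dosed for 24 h.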

[11] = target: Retinoic acid receptor alpha (Homo sapiens) (UniProt P10276); assay: ATG_DR5_RAR_CIS: Attagene CIS-FACTORIAL HepG2 Assay for human Retinoic Acid Receptor Alpha (RARE), DR5 submotif (AID 2282934; active = hit-call score of the fitted dose curve at least 0.9, where 1 is the maximum; inactive = score below 0.9); settings: HepG2 Attagene cis-factorial RARE DR5 reporter, mRNA; actives raise or lower the signal
Sequence of Retinoic acid receptor alpha (Homo sapiens) (P10276 whole entry, looked up): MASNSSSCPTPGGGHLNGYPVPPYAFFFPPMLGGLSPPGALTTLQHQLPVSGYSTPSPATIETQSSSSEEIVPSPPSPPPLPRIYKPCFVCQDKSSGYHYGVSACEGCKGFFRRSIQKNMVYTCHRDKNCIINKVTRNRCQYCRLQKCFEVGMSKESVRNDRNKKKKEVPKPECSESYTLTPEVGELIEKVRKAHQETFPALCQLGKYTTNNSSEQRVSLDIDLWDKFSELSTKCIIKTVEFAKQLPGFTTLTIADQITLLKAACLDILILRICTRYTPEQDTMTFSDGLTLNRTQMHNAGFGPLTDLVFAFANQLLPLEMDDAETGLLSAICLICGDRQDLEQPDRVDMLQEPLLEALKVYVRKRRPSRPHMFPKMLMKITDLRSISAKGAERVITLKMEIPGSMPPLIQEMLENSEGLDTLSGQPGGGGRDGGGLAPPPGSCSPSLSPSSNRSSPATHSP
How it was run: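 HepG2 cells transiently transfected with multiplexed reporter units; DR5 cis-element drives reporter through endogenous transcription factors. After 24 h dosing, reporter mRNA quantified by RT-PCR, fluorescent labeling, HpaI digestion and capillary electrophoresis; bidirectional fitting versus DMSO.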

[12] = ATG_PBREM_CIS: Attagene CIS-FACTORIAL HepG2 Assay for human Phenobarbital-responsive Enhancer Module (PBREM) (AID 2282955; active = hit-call score of the fitted dose curve at least 0.9, where 1 is the maximum; inactive = score below 0.9); settings: HepG2 PBREM cis-reporter, Attagene multiplexed transcription; actives raise or lower the signal
How it was run: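 HepG2 cells transiently transfected with multiple cis-regulated reporter transcription units; endogenous factor activity at the PBREM element measured as reporter mRNA 24 h after dosing, via RT-PCR and capillary electrophoresis of fluorescent fragments; bidirectional fitting versus DMSO.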

[13] = ATG_NF_kB_CIS: Attagene CIS-FACTORIAL HepG2 Assay for human Nuclear Factor Kappa B (NF-kB) (AID 2282991; active = hit-call score of the fitted dose curve at least 0.9, where 1 is the maximum; inactive = score below 0.9); settings: HepG2 Attagene cis-factorial NF-kB reporter mRNA; actives raise or lower the signal
How it was run: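 HepG2 cells transiently transfected with multiplexed cis-element reporter units measuring endogenous transcription factor activity; reporter mRNA read 24 h after dosing by RT-PCR, fluorescent labelling, HpaI digestion and capillary electrophoresis. Bidirectional fit against DMSO baseline.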

[14] = TOX21_p53_BLA_p2_viability: Viability Assessment in the Tox21 HCT-116 p53 Agonism Beta-lactamase Assay, Phase 2 (AID 2283591);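 note: compound exposure lasted 16 h at 37 °C; actives lower the ATP signal meaning cytotoxicity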
How it was run: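 HCT116 p53-bla cells, 4000/well, dosed after 5 h plating (217-fold dilution of DMSO stocks) and incubated 16 h at 37C. Viability taken as cellular ATP by CellTiter-Glo luminescence after 30 min RT; signal loss marks cytotoxicity.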

[15] = target: Cellular tumor antigen p53 (Homo sapiens) (UniProt P04637); assay: TOX21_p53_BLA_p3_ratio: Tox21 HCT-116 p53 Agonism Beta-lactamase Assay, Ratio, Phase 3 (AID 2283596)
Sequence of Cellular tumor antigen p53 (Homo sapiens) (P04637 whole entry, looked up): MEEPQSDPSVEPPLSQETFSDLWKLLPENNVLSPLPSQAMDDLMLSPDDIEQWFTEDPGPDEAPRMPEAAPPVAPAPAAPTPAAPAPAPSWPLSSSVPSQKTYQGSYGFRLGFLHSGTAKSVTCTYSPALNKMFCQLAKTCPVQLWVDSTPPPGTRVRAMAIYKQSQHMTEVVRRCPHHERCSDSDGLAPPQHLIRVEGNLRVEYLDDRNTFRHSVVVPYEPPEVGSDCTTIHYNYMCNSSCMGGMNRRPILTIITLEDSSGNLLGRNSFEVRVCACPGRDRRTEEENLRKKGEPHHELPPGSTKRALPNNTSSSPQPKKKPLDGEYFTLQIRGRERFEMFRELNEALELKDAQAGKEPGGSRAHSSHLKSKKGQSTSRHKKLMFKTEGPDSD
How it was run: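 Cells were seeded at 4000/well, rested 5 h at 37C, then dosed with DMSO compound solutions (217-fold dilution) for 16 h. CCF4-AM substrate was loaded for 2 h at room temperature, and the 460/530 nm emission ratio was fitted for gain of signal versus DMSO.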

[16] = target: Cellular tumor antigen p53 (Homo sapiens) (UniProt P04637); assay: TOX21_p53_BLA_p5_ratio: Tox21 HCT-116 p53 Agonism Beta-lactamase Assay, Ratio, Phase 5 (AID 2283599)
How it was run: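 HCT-116 p53-bla cells (4000/well) plated 5 h, dosed with compound (217-fold DMSO dilution) for 16 h at 37 C; CCF4-AM substrate 2 h at room temperature. Activity is the 460/530 nm emission ratio (405 nm excitation), fitted in gain-of-signal direction versus DMSO.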

[17] = TOX21_p53_BLA_p5_viability: Viability Assessment in the Tox21 HCT-116 p53 Agonism Beta-lactamase Assay, Phase 5 (AID 2283600)
How it was run: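 Viability is taken from cellular ATP content, measured by luciferase luminescence in the same wells after the beta-lactamase ratio read. Cells are seeded at 4000 per well and exposed to DMSO-dissolved compounds, diluted 217-fold, for 16 h.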

[18] = target: Cellular tumor antigen p53 (Homo sapiens) (UniProt P04637); assay: TOX21_p53_BLA_p4_ratio: Tox21 HCT-116 p53 Agonism Beta-lactamase Assay, Ratio, Phase 4 (AID 2283601)
How it was run: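 HCT-116 p53 beta-lactamase reporter cells (4000/well) preincubated 5 h, then compound (217-fold dilution of DMSO stock) for 16 h at 37C. CCF4-AM substrate added 2 h at room temperature; 460/530 nm emission ratio fitted upward versus DMSO.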

[19] = ATG_GLI_CIS: Attagene CIS-FACTORIAL HepG2 Assay for human Zinc Finger Protein GLI1 (AID 2282945; active = hit-call score of the fitted dose curve at least 0.9, where 1 is the maximum; inactive = score below 0.9); settings: HepG2, Attagene cis-factorial reporter mRNA, GLI element; actives raise or lower the signal
How it was run: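 Transiently transfected HepG2 cells report endogenous transcription factor activity via cis-element-driven reporter units. After 24 h compound exposure, reporter mRNA was measured by RT-PCR with capillary electrophoresis; bidirectional fitting against DMSO baseline.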

[20] = ATG_GRE_CIS: Attagene CIS-FACTORIAL HepG2 Assay for human Glucocorticoid Response Elements (GRE) (AID 2282947; active = hit-call score of the fitted dose curve at least 0.9, where 1 is the maximum; inactive = score below 0.9); settings: HepG2 GRE cis-reporter, Attagene multiplex mRNA; actives raise or lower the signal
How it was run: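 Read-out: fluorescent reporter-transcript fragments separated by capillary electrophoresis after RT-PCR. Transiently transfected HepG2 cells carrying cis-element-driven reporter units were dosed for 24 h; gain or loss of signal fitted against DMSO control.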

Measured: AC50

C1=CCC=C1
inactive: [1] | [2] | [3] | [4] | [5] | [6] | [7] | [8] | [9] | [10]

Oc1ccc(Cl)cc1C1CCCC1
active: [3] 53 µM | [8] 39.1 µM | [9] 17.6 µM | [10] 3.12 µM | [18] 55.6 µM
not listed: [1] | [4] | [7] | [19] | [20]
inactive: all other assays above

C=CN1CCCCCC1=O
not listed: [5] | [6] | [7] | [11] | [12] | [13] | [17]
inactive: all other assays above

CCCCCCC1CCCC(=O)O1 (stereo unspecified)
active: [4] 19.8 µM | [8] 27.3 µM
not listed: [10] | [13] | [15]
inactive: all other assays above

CCCCCCCC#N
inactive: [11] | [1] | [19] | [20] | [2] | [4] | [5] | [13] | [9]

CN(C)c1ccc(C(c2ccccc2)c2ccc(N(C)C)cc2)cc1
not listed: [1] | [2] | [3] | [7] | [8] | [11] | [20]
inactive: all other assays above

CC[N+](CC)(CC(=O)Nc1c(C)cccc1C)Cc1ccccc1
inactive: [1] | [19] | [3] | [5] | [6] | [7] | [8] | [9]

COC(=O)/C=C\C(=O)OC
active: [20] 128 µM
not listed: [6] | [9] | [13] | [14] | [15]
inactive: all other assays above

COC(OC)C(C)c1ccccc1 (stereo unspecified)
not listed: [3] | [4] | [8] | [12]
inactive: all other assays above
